# Measurements as given in PubChem BioAssay AID1159580 (chemical genetic matrix, 2015).
# In all, about 5,500 compounds went through this assay and about 2,000 (36%) were called active. Roughly 18% stayed inconclusive and do not appear here. Some of the results follow. Values without a mark were called inactive. No stated cut-off is given here; in the data, active means normalized growth mostly below about 0.91 (no sharp cut-off); inconclusive means no clear call, values can overlap the other calls; inactive means mostly above about 0.92.
# Experiment: chemical genetic growth profiling, strain panel (AID 1159580);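 further: tested at 20 µM; growth read once vehicle control cultures reached saturation at 30 °C; 1 = growth at the plate median or of vehicle wells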
# Conditions: growth OD
smiles,measurement,setting,value
CC(=O)O[C@H]1CC[C@@]2(C)C(CC[C@]3(C)C2C(=O)C=C2C4[C@@H](C)[C@H](C)CC[C@]4(C(=O)O)CC[C@]23C)C1(C)C (stereo partly drawn),normalized growth,"S. cerevisiae deletion strains, locus YAL013W, strain DEP1, stronger effect = lower value",1
same,normalized growth,"S. cerevisiae deletion strains, locus YBR021W, strain FUR4, stronger effect = lower value",1.03
same,normalized growth,"S. cerevisiae deletion strains, locus YBR229C, strain ROT2, stronger effect = lower value",1.01
same,normalized growth,"S. cerevisiae deletion strains, locus YCL029C, strain bik1, stronger effect = lower value",0.989
same,normalized growth,"S. cerevisiae deletion strains, locus YDL035C, strain GPR1, stronger effect = lower value",0.993
same,normalized growth,"S. cerevisiae deletion strains, locus YDL074C, strain BRE1, stronger effect = lower value",0.981
same,normalized growth,"S. cerevisiae deletion strains, locus YDL101C, strain DUN1, stronger effect = lower value",1.01
same,normalized growth,"S. cerevisiae deletion strains, locus YDL185W, strain tfp1, stronger effect = lower value",0.971
same,normalized growth,"S. cerevisiae deletion strains, locus YDL192W, strain arf1, stronger effect = lower value",0.992
same,normalized growth,"S. cerevisiae deletion strains, locus YDR101C, strain arx1, stronger effect = lower value",1.01
same,normalized growth,"S. cerevisiae deletion strains, locus YDR162C, strain NBP2, stronger effect = lower value",1.03
same,normalized growth,"S. cerevisiae deletion strains, locus YDR318W, strain mcm21, stronger effect = lower value",0.995
same,normalized growth,"S. cerevisiae deletion strains, locus YDR388W, stronger effect = lower value",1
same,normalized growth,"S. cerevisiae deletion strains, locus YDR502C, strain sam2, stronger effect = lower value",0.982
same,normalized growth,"S. cerevisiae deletion strains, locus YEL061C, strain CIN8, stronger effect = lower value",1.01
same,normalized growth,"S. cerevisiae deletion strains, locus YER110C, stronger effect = lower value",0.988
same,normalized growth,"S. cerevisiae deletion strains, locus YER155C, strain BEM2, stronger effect = lower value",1.01
same,normalized growth,"S. cerevisiae deletion strains, locus YER167W, strain BCK2, stronger effect = lower value",0.991
same,normalized growth,"S. cerevisiae deletion strains, locus YGL078C, strain dbp3, stronger effect = lower value",1.01
same,normalized growth,"S. cerevisiae deletion strains, locus YGL086W, strain mad1, stronger effect = lower value",1.04
same,normalized growth,"S. cerevisiae deletion strains, locus YGL248W, strain PDE1, stronger effect = lower value",1.01
same,normalized growth,"S. cerevisiae deletion strains, locus YGR078C, strain PAC10, stronger effect = lower value",1.01
same,normalized growth,"S. cerevisiae deletion strains, locus YGR135W, strain pre9, stronger effect = lower value",1
same,normalized growth,"S. cerevisiae deletion strains, locus YGR229C, strain SMI1, stronger effect = lower value",0.994
same,normalized growth,"S. cerevisiae deletion strains, locus YGR252W, strain gcn5, stronger effect = lower value",1
same,normalized growth,"S. cerevisiae deletion strains, locus YHR030C, strain SLT2, stronger effect = lower value",1.01
same,normalized growth,"S. cerevisiae deletion strains, locus YHR079C, strain IRE1 (second series), stronger effect = lower value",0.997
same,normalized growth,"S. cerevisiae deletion strains, locus YHR094C, strain hxt1, stronger effect = lower value",0.989
same,normalized growth,"S. cerevisiae deletion strains, locus YHR129C, strain ARP1, stronger effect = lower value",1.01
same,normalized growth,"S. cerevisiae deletion strains, locus YHR200W, strain rpn10, stronger effect = lower value",1.01
same,normalized growth,"S. cerevisiae deletion strains, locus YIL066C, strain RNR3, stronger effect = lower value",1
same,normalized growth,"S. cerevisiae deletion strains, locus YIL073C, strain SPO22, stronger effect = lower value",1.03
same,normalized growth,"S. cerevisiae deletion strains, locus YIL125W, strain kgd1, stronger effect = lower value",0.98
same,normalized growth,"S. cerevisiae deletion strains, locus YIR030C, strain dcg1, stronger effect = lower value",0.992
same,normalized growth,"S. cerevisiae deletion strains, locus YJL095W, strain BCK1, stronger effect = lower value",1.02
same,normalized growth,"S. cerevisiae deletion strains, locus YJL134W, strain LCB3, stronger effect = lower value",1.01
same,normalized growth,"S. cerevisiae deletion strains, locus YJL168C, strain set2, stronger effect = lower value",0.988
same,normalized growth,"S. cerevisiae deletion strains, locus YJL187C, strain SWE1 (second series), stronger effect = lower value",1
same,normalized growth,"S. cerevisiae deletion strains, locus YJR043C, strain POL32, stronger effect = lower value",1.02
same,normalized growth,"S. cerevisiae deletion strains, locus YKL009W, strain mrt4, stronger effect = lower value",1.52 [resistant] (active)
same,normalized growth,"S. cerevisiae deletion strains, locus YKL068W, stronger effect = lower value",1.03
same,normalized growth,"S. cerevisiae deletion strains, locus YKL085W, strain MDH1 (second series), stronger effect = lower value",1.08 [resistant] (active)
same,normalized growth,"S. cerevisiae deletion strains, locus YKL085W, strain MDH1, stronger effect = lower value",1.08 [resistant] (active)
same,normalized growth,"S. cerevisiae deletion strains, locus YKR001C, strain vps1, stronger effect = lower value",0.978
same,normalized growth,"S. cerevisiae deletion strains, locus YLR039C, strain RIC1, stronger effect = lower value",0.99
same,normalized growth,"S. cerevisiae deletion strains, locus YLR058C, strain SHM2, stronger effect = lower value",1
same,normalized growth,"S. cerevisiae deletion strains, locus YLR102C, strain apc9, stronger effect = lower value",0.99
same,normalized growth,"S. cerevisiae deletion strains, locus YLR262C, strain YPT6, stronger effect = lower value",1.02
same,normalized growth,"S. cerevisiae deletion strains, locus YLR268W, strain sec22, stronger effect = lower value",0.979
same,normalized growth,"S. cerevisiae deletion strains, locus YLR330W, strain CHS5, stronger effect = lower value",1.01
same,normalized growth,"S. cerevisiae deletion strains, locus YLR342W, strain FKS1 (second series), stronger effect = lower value",0.99
same,normalized growth,"S. cerevisiae deletion strains, locus YLR371W, strain rom2, stronger effect = lower value",0.984
same,normalized growth,"S. cerevisiae deletion strains, locus YLR418C, strain cdc73, stronger effect = lower value",0.946
same,normalized growth,"S. cerevisiae deletion strains, locus YML016C, strain PPZ1, stronger effect = lower value",1.01
same,normalized growth,"S. cerevisiae deletion strains, locus YML032C, strain rad52, stronger effect = lower value",0.981
same,normalized growth,"S. cerevisiae deletion strains, locus YML124C, strain tub3, stronger effect = lower value",0.995
same,normalized growth,"S. cerevisiae deletion strains, locus YMR078C, strain ctf18, stronger effect = lower value",1.01
same,normalized growth,"S. cerevisiae deletion strains, locus YMR223W, strain ubp8, stronger effect = lower value",0.985
same,normalized growth,"S. cerevisiae deletion strains, locus YMR307W, strain GAS1, stronger effect = lower value",1.1
same,normalized growth,"S. cerevisiae deletion strains, locus YNL067W, strain RPL9B, stronger effect = lower value",1.01
same,normalized growth,"S. cerevisiae deletion strains, locus YNL233W, strain BNI4, stronger effect = lower value",1.02
same,normalized growth,"S. cerevisiae deletion strains, locus YNL250W, strain rad50, stronger effect = lower value",0.989
same,normalized growth,"S. cerevisiae deletion strains, locus YNL271C, strain bni1, stronger effect = lower value",0.991
same,normalized growth,"S. cerevisiae deletion strains, locus YNL298W, strain CLA4, stronger effect = lower value",1.01
same,normalized growth,"S. cerevisiae deletion strains, locus YNL307C, strain MCK1, stronger effect = lower value",0.987
same,normalized growth,"S. cerevisiae deletion strains, locus YNR052C, strain pop2, stronger effect = lower value",0.978
same,normalized growth,"S. cerevisiae deletion strains, locus YOL006C, strain TOP1, stronger effect = lower value",0.978
same,normalized growth,"S. cerevisiae deletion strains, locus YOL012C, strain htz1",0.848
same,normalized growth,"S. cerevisiae deletion strains, locus YOL147C, strain pex11, stronger effect = lower value",0.991
same,normalized growth,"S. cerevisiae deletion strains, locus YOR061W, strain CKA2, stronger effect = lower value",0.99
same,normalized growth,"S. cerevisiae deletion strains, locus YOR069W, strain VPS5, stronger effect = lower value",1.01
same,normalized growth,"S. cerevisiae deletion strains, locus YOR136W, strain idh2, stronger effect = lower value",0.987
same,normalized growth,"S. cerevisiae deletion strains, locus YOR144C, strain elg1, stronger effect = lower value",0.992
same,normalized growth,"S. cerevisiae deletion strains, locus YOR184W, strain ser1, stronger effect = lower value",0.995
same,normalized growth,"S. cerevisiae deletion strains, locus YOR316C, strain cot1, stronger effect = lower value",0.995
same,normalized growth,"S. cerevisiae deletion strains, locus YPL055C, strain LGE1, stronger effect = lower value",0.994
same,normalized growth,"S. cerevisiae deletion strains, locus YPL241C, strain CIN2, stronger effect = lower value",1.01
same,normalized growth,"S. cerevisiae deletion strains, locus YPR119W, strain clb2, stronger effect = lower value",1.01
same,normalized growth,"S. cerevisiae deletion strains, locus YPR141C, strain kar3, stronger effect = lower value",0.995
same,normalized growth,"S. cerevisiae deletion strains, locus YPR163C, strain tif3, stronger effect = lower value",1.01
same,normalized growth,"S. cerevisiae deletion strains, locus YPR167C, strain met16, stronger effect = lower value",0.978
same,normalized growth,"S. cerevisiae deletion strains, strain wtn01, stronger effect = lower value",0.977
same,normalized growth,"S. cerevisiae strains, strain wild type, stronger effect = lower value",1
